# Measurements from PubChem BioAssay (EPA / NIEHS).
# Results filed as inconclusive are left out. Active and inactive are the calls of the source. The calls were made as follows: active = hit-call score of the fitted dose curve at least 0.9, where 1 is the maximum; inconclusive = response in the unintended direction; inactive = score below 0.9.
# How the values were obtained:
# [1] = molecular target: Estrogen receptor beta (Homo sapiens) (UniProt Q92731); assay: OT_ER_ERbERb_1440: Odyssey Thera (OT) 24-hour HEK293T Protein-Complementation Assay for Estrogen Receptor-beta/-beta Homodimer (AID 2283380);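 also: fluorescence gain from ER beta LBD homodimer complementation read by laser scanning cytometry; scored as signal increase over DMSO baseline for both agonists and antagonists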
# Sequence of Estrogen receptor beta (Homo sapiens) (Q92731 whole entry, looked up, the tested form may be a part): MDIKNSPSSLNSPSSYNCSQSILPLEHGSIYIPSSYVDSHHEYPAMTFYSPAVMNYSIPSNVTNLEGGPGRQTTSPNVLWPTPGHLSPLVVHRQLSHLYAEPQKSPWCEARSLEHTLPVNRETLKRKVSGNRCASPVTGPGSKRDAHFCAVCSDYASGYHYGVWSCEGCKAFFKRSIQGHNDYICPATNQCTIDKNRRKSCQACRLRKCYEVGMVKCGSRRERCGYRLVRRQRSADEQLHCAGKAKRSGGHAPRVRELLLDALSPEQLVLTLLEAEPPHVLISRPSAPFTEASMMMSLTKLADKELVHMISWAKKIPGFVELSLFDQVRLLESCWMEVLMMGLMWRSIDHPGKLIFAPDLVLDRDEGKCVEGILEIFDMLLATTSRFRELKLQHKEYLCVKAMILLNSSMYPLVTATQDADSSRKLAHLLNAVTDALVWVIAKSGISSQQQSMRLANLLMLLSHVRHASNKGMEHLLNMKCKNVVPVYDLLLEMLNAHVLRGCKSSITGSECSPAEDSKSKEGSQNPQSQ
# Method in brief: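 Fluorescence increase, nuclear for agonists or whole-cell for antagonists, relative to DMSO vehicle, quantified by laser scanning cytometer after fixation and Draq5 staining. Readout from 24 h treatment of HEK293T cells carrying complementation-paired ER beta LBD (aa 310-547).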
# [2] = molecular target: Agonist Androgen Response Element (ARE), AR (gene 367) (UniProt P10275); assay: OT_AR_ARELUC_AG_1440: Odyssey Thera (OT) 24-hour CHO-K1 Luciferase Assay for Agonist Androgen Response Element (ARE) (AID 2283379)
# Sequence of Agonist Androgen Response Element (ARE), AR (gene 367) (P10275 whole entry, looked up): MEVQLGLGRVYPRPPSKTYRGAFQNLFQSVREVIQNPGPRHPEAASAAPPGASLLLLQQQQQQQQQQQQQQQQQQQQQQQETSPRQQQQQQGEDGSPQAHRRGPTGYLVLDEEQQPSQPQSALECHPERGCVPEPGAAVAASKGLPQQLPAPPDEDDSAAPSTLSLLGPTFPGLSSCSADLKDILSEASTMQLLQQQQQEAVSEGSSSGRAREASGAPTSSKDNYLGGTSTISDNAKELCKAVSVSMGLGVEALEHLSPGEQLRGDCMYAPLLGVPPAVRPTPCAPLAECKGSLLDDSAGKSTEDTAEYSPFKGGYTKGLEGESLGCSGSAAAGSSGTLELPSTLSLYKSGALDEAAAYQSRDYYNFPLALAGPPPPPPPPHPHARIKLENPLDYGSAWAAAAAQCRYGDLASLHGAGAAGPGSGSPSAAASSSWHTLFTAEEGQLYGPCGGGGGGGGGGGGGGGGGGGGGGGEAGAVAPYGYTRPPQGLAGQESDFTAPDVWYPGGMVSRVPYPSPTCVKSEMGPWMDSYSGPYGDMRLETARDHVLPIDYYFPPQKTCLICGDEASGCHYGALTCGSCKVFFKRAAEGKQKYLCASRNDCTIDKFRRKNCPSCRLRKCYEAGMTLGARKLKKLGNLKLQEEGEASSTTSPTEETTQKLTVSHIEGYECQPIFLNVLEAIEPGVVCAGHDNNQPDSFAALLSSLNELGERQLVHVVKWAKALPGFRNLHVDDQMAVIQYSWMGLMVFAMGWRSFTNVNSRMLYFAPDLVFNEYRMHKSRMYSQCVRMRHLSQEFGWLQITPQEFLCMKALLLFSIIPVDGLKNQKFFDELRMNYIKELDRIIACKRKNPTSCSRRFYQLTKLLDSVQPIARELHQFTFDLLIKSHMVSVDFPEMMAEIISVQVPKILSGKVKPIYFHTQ
# Method in brief: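 Readout: luciferase bioluminescence from CHO-K1 ARE-luc cells, measured 24 h post-dosing; agonism = increased mean luminescence vs DMSO controls, fitted in positive direction.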
# [3] = molecular target: human Dopamine Transporter (DAT), SLC6A3 (gene 6531) (UniProt Q01959); assay: NVS_TR_hDAT: NovaScreen (NVS) Transporter Assay for human Dopamine Transporter (DAT) (AID 2283374);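 also: activity means loss of bound radioligand signal relative to DMSO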
# Sequence of human Dopamine Transporter (DAT), SLC6A3 (gene 6531) (Q01959 whole entry, looked up): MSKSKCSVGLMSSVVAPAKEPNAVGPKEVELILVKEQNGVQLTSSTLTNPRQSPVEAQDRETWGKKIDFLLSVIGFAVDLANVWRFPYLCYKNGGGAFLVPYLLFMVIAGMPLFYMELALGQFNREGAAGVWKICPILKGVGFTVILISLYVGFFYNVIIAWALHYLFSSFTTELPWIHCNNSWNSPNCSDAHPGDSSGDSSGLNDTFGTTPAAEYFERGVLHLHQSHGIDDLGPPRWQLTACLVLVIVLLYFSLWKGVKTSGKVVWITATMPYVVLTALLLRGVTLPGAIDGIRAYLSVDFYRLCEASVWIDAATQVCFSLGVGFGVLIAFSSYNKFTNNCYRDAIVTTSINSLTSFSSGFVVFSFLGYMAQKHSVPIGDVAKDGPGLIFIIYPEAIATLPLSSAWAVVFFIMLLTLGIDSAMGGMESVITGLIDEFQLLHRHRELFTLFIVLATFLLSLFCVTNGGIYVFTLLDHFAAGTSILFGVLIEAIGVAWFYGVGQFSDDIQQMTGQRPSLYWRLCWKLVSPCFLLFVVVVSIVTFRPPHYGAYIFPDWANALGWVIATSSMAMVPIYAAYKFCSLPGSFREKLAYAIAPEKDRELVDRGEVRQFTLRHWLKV
# Method in brief: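 Duplicate single-point screening at 25 uM preceded concentration-series follow-up of actives. Binding was measured by competitive displacement of a radioligand from DAT protein, filter-counted by scintillation 1 h after dosing. Decrease relative to DMSO taken as activity.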
# [4] = system: rat Norepinephrine Transporter (NET), gene 83511; assay: NVS_TR_rNET: NovaScreen (NVS) Transporter Assay for rat Norepinephrine Transporter (NET) (AID 2283373)
# Method in brief: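 Competitive radioligand displacement at the rat NET using forebrain membrane preparations, 1 h incubation, filter-based scintillation readout. Primary testing in duplicate at a single 25 uM concentration; confirmed actives retested across concentrations.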
# [5] = molecular target: human Norepinephrine Transporter (NET), SLC6A2 (gene 6530) (UniProt P23975); assay: NVS_TR_hNET: NovaScreen (NVS) Transporter Assay for human Norepinephrine Transporter (NET) (AID 2283377);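 also: cell-free membrane protein extracted from CHO cells expressing human NET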;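 as to AC50: displacement of radioligand from human NET seen as loss of scintillation signal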
# Sequence of human Norepinephrine Transporter (NET), SLC6A2 (gene 6530) (P23975 whole entry, looked up): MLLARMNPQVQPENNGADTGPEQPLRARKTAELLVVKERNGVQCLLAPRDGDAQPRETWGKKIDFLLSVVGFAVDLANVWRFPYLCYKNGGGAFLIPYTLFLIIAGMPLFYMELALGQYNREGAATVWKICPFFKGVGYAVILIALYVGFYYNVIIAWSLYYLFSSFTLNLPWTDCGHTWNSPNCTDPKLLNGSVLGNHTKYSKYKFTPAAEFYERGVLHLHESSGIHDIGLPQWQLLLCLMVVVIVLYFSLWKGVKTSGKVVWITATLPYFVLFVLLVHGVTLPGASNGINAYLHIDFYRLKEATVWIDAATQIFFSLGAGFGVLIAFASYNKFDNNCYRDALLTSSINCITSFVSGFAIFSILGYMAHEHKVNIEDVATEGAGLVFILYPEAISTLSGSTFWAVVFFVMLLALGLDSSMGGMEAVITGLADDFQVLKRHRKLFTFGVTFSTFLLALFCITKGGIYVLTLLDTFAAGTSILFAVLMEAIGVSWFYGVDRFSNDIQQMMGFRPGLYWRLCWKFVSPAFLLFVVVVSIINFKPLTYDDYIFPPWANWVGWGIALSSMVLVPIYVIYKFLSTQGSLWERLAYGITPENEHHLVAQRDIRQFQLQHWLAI
# Method in brief: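 Single-concentration duplicate screen at 25 uM, then concentration-response for actives; displacement of specific radioligand from human NET in CHO membrane extracts, filter-based scintillation detection at 1 h relative to DMSO.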
# [6] = molecular target: rat Serotonin Transporter (SERT), Slc6a4 (gene 25553) (UniProt P31652); assay: NVS_TR_rSERT: NovaScreen (NVS) Transporter Assay for rat Serotonin Transporter (SERT) (AID 2283375)
# Sequence of rat Serotonin Transporter (SERT), Slc6a4 (gene 25553) (P31652 whole entry, looked up): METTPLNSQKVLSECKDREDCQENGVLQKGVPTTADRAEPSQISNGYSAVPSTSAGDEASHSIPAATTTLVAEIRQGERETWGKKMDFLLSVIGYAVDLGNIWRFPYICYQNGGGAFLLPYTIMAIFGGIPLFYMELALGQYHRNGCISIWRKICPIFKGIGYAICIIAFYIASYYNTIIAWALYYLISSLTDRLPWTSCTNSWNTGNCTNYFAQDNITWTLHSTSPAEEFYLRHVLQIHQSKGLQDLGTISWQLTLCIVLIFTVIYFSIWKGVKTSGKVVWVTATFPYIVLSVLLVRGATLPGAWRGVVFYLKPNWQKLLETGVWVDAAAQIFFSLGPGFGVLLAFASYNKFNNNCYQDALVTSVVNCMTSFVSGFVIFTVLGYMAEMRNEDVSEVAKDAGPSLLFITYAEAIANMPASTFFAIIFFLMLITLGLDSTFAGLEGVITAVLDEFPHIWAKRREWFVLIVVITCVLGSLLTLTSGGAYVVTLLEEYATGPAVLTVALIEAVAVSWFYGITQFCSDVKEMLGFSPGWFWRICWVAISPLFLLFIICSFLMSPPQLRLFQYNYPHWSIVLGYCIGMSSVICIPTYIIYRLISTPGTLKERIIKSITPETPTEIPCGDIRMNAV
# Method in brief: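 Rat forebrain membranes; radioligand displacement at SERT read by filter-based scintillation counting, 1 h after dosing. Screened in duplicate at 25 uM, actives then run in concentration series; loss of signal versus DMSO baseline.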
# [7] = molecular target: human Serotonin Transporter (SERT), SLC6A4 (gene 6532) (UniProt P31645); assay: NVS_TR_hSERT: NovaScreen (NVS) Transporter Assay for human Serotonin Transporter (SERT) (AID 2283372)
# Sequence of human Serotonin Transporter (SERT), SLC6A4 (gene 6532) (P31645 whole entry, looked up): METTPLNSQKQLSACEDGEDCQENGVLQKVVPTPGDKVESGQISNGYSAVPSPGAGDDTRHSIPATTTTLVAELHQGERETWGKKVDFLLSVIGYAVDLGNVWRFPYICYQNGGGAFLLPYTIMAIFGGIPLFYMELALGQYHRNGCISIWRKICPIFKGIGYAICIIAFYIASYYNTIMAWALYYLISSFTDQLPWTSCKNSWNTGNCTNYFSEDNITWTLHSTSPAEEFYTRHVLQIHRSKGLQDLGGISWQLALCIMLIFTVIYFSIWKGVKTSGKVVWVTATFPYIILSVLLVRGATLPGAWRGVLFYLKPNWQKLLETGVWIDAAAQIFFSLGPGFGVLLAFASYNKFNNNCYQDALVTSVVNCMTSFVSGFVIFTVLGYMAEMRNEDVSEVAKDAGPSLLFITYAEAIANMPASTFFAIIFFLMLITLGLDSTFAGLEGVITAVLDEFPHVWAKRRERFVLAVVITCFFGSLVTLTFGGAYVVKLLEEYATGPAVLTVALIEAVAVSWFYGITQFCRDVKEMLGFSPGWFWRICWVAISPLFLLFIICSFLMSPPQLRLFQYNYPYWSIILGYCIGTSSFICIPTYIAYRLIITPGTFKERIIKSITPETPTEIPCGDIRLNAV
# Method in brief: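 Human platelet membrane preparation; displacement of radioligand from serotonin transporter measured after 1 h by filtration and scintillation counting. Single 25 uM duplicate screen, then concentration series for actives, with DMSO as negative baseline.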
smiles,measurement,setting,value
O=P(OC(CCl)CCl)(OC(CCl)CCl)OC(CCl)CCl,outcome,[1],inactive
Nc1nc2ncc(CNc3ccc(C(=O)N[C@@H](CCC(=O)O)C(=O)O)cc3)nc2c(=O)[nH]1,outcome,[2],inactive
same,outcome,[1],inactive
O=C1OC(=O)C2C3C=CC(C3)C12 (centres undefined),outcome,[1],inactive
CC(O)CN(CCN(CC(C)O)CC(C)O)CC(C)O (centres undefined),outcome,[1],inactive
CCCC(=O)OCC,outcome,[3],inactive
same,outcome,[1],inactive
CC[C@H]1CC[C@H](NCc2cc3c(cc2OC)[C@H]2C[C@H]2C(=O)N3C)[C@H](c2ccccc2)N1,AC50,[4],25 µM (active)
same,AC50,[5],11.3 µM (active)
same,outcome,[1],inactive
C1=CCCC=CCCC=CCC1,outcome,[1],inactive
CC(C)CCO,outcome,[3],inactive
same,outcome,[1],inactive
NC(=O)NO,outcome,[1],inactive
Nc1cccc(N)c1,outcome,[1],inactive
CC(C)CC(C)(O)C#CC(C)(O)CC(C)C (centres undefined),outcome,[1],inactive
CCCCCCCCCCCCCCCO,outcome,[1],inactive
COCCOCCOCCOC,outcome,[6],inactive
same,outcome,[1],inactive
Cc1ccc(N)cc1O,outcome,[2],inactive
same,outcome,[1],inactive
CN(C)c1ccc(Cc2ccc(N(C)C)cc2)cc1,outcome,[1],inactive
Fc1ccccc1[C@@H](F)COC1CCC(Nc2ncnc3[nH]ncc23)CC1 (some centres undefined),AC50,[6],2.48 µM (active)
same,outcome,[2],inactive
same,outcome,[1],inactive
O=C(CCCCCCCCc1cccnc1)N1CCC(C=C(c2ccccc2)c2ccccc2)CC1,outcome,[2],inactive
same,AC50,[1],11.9 µM (active)
O=C1CCC(N2C(=O)c3ccccc3C2=O)C(=O)N1 (centres undefined),outcome,[5],inactive
same,outcome,[1],inactive
Cc1ccc(O)cc1,outcome,[2],inactive
same,outcome,[1],inactive
COC(=O)CC(=O)OC,outcome,[1],inactive
CC(C)CCCCCCCOC(=O)CCCCC(=O)OCCCCCCCC(C)C,AC50,[3],25 µM (active)
same,outcome,[5],inactive
CC(=O)OC[C@H]1O[C@@](COC(C)=O)(O[C@H]2O[C@H](COC(C)=O)[C@@H](OC(C)=O)[C@H](OC(C)=O)[C@H]2OC(C)=O)[C@@H](OC(C)=O)[C@@H]1OC(C)=O,outcome,[1],inactive
CCCN(C1CCN(C(=O)C2CCNCC2)CC1)[C@@H]1CCc2ccc(OC)cc2C1,AC50,[7],10.3 µM (active)
same,AC50,[6],3.7 µM (active)
same,outcome,[2],inactive
same,AC50,[1],59.7 µM (active)
